The list is not random: actives were taken first. Their share in the collection is about 21%.
RORgamma inh: inhibitors of mouse ROR gamma transcriptional activity; P51450; Drosophila S2 Gal4-RORgamma UAS-luciferase reporter, 20 h; 310,000 tested, 5.4% active; Potency, µM (highest dose often 53.6 µM), inactives show top-dose activity change, negative = inhibition, most hits filed as inhibitors; further: potency means the concentration at half of the fitted maximal effect; nearly all actives have a fitted effect of over 60% in size
Target sequence (P51450 whole entry, looked up, the tested form may be a part): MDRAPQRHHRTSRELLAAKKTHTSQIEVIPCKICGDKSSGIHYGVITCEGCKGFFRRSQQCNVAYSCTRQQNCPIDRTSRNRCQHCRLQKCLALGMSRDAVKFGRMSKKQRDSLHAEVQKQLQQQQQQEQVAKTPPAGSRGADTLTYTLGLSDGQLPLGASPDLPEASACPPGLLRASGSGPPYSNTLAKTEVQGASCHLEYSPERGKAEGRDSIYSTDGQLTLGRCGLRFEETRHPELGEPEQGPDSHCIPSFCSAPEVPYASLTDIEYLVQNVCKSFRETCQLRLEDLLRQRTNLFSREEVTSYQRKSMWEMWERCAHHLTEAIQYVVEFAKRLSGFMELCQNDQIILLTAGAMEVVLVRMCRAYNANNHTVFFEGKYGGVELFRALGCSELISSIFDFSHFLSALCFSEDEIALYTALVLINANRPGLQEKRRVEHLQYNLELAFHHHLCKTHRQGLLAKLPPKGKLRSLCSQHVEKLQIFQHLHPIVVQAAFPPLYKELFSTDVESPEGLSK
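Stably transfected Drosophila Schneider cells are the test system, with ROR gamma fused to Gal4 and luciferase under UAS control; luminescence is read after 20 hr of 700 uM copper sulfate induction at ambient temperature.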
Gal4-VP16 FLuc: inhibits Gal4-VP16 luciferase reporter, ROR gamma counter-screen; Drosophila S2 Gal4-VP16 UAS-luciferase, luminescence, 20 h; Potency, µM (series often up to 53.6 µM), for inactives: at the top dose activity, negative = inhibition, most hits filed as inhibitors; 310,000 tested, 3.5% active; AID 2546;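 further: Gal4-VP16 expression switched on by copper sulfate through the metallothionein promoter; potency means the concentration at half of the fitted maximal effect; nearly all actives have a fitted effect of over 50% in size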
IL1B secr inh: inhibitors of inflammasome signaling (IL-1 beta secretion); THP-1 LPS/ATP IL-1B secretion, AlphaLISA, 16 h; stronger effect = lower value; activity change, % at 57.5 µM; 360,000 tested, 4.7% active; AID 743279; in the data active means activity change below about -50%; inconclusive means mostly about -30% to -49%
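Secreted IL-1B measured by AlphaLISA bead assay after 16 h compound exposure of THP-1 cells; compounds (final up to 57.5 uM) added 1 h before LPS (250 ng/mL) and ATP (1.25 mM) stimulation; lower signal means less secretion.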
ELG1 repair inh: ELG1-dependent DNA repair inhibition. HEK293T ELG1-luciferase reporter, luminescence, 16 h; DNA damage induced by 5-fluorouridine. Potency, µM (titrated, usually from 46.1 µM), without a hit: at the highest dose activity change, negative = inhibition, actives largely listed as inhibitors. 330,000 tested, 2.3% active. AID 504467; further: potency means the concentration at half of the fitted maximal effect; nearly all actives have a fitted effect of over 55% in size
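In this reporter screen, reduction of luminescence relative to DMSO vehicle indicated activity. Compounds and 5-fluorouridine were added together to 2,000 cells per well, incubated for 16 hr at 37 °C, then developed with ONE-Glo.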
DT40 TDP1 CPT: DT40-hTDP1 cell growth loss with CPT; chicken DT40 Tdp1-/-;hTDP1 cells + 20 nM CPT, ATP luminescence, 48 h; 420,000 tested, 12% active; Potency, µM (series often up to 46.2 µM), without a hit: top-dose activity change, negative = growth inhibition, most hits filed as inhibitors; further: potency means the concentration at half of the fitted maximal effect; nearly all actives have a fitted effect of over 55% in size
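Cell growth measured by CellTiter-Glo luminescence after a minimum 48 h, 37 C compound exposure with 20 nM CPT in Tdp1-knockout DT40 cells stably expressing hTDP1, seeded 400/well; qHTS titration format.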
DT40 TDP1 no CPT: qHTS for Inhibitors of human tyrosyl-DNA phosphodiesterase 1 (TDP1): qHTS in cells in absence of CPT; 420,000 tested, 15% active; AID 686978, 2013; Potency, µM (doses to about 46.2 µM), inactives show at the top dose activity change, negative = growth inhibition, usual class: inhibitors; DT40 Tdp1-/- hTDP1 cells, no CPT, ATP luminescence, 48 h; further: potency means the concentration at half of the fitted maximal effect; nearly all actives have a fitted effect of over 55% in size
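Chicken DT40 Tdp1-/- cells stably complemented with human TDP1 were seeded at 400 cells/well with DMSO in place of 20 nM camptothecin. After compound pinning, cells grew at least 48 hr at 37 °C; viability read by CellTiter-Glo luminescence.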
An asterisk follows results filed as active; ! = not active in a repeat; [ ] = remark or other dose. Unless noted, the call rests on the fitted dose curve; in most records, active means well fitted curve in the direction sought with a large enough effect; inconclusive means small, poorly fitted or top-dose-only effect, or another doubt; inactive means no such curve, though single readings can be large; an effect the other way counts as inactive or inconclusive. On the % scale 0 is the no-effect control and ±100 the full control effect.

Screening COC(=O)c1cnn(-c2ccc(F)cc2F)c1/C=N/NC(=S)NC(C)(C)C returned RORgamma inh 1.3µM*, Gal4-VP16 FLuc inconclusive, IL1B secr inh 34, ELG1 repair inh inconclusive, DT40 TDP1 CPT inconclusive and DT40 TDP1 no CPT inconclusive.
For CCNc1ccc(/C=C/c2ccnc3ccccc23)cc1 the results were DT40 TDP1 CPT -109% and DT40 TDP1 no CPT 4µM*.
Screening CCCn1c(SCC(=O)Nc2ccc(NC(=O)CC)cc2)nc2c1c(=O)n(C)c(=O)n2C returned RORgamma inh 14%, Gal4-VP16 FLuc inconclusive, IL1B secr inh -7, ELG1 repair inh -12%, DT40 TDP1 CPT 0% and DT40 TDP1 no CPT 21µM*.
`COc1cc(C(=O)N2CCN(S(=O)(=O)c3ccc(C)cc3C)CC2)ccc1OCC(=O)N1CCOCC1` gave IL1B secr inh 1, ELG1 repair inh 2.3µM*, DT40 TDP1 CPT -18% and DT40 TDP1 no CPT 0%.
For CCOC(=O)C1=C(C)N=c2sc(=Cc3cc(Cl)c(OCC(=O)O)c(Cl)c3)c(=O)n2C1c1cccc(OC)c1 (configuration not stated) the results were IL1B secr inh -18, DT40 TDP1 CPT 16µM* and DT40 TDP1 no CPT inconclusive.
CCOC(=O)CNC(=O)c1ccc(-c2nn(C)c(=O)c3ccccc23)cc1 was read as DT40 TDP1 CPT -13% and DT40 TDP1 no CPT -4%.
Screening O=[N+]([O-])c1cccc(-c2nc(-c3ccccn3)no2)c1 returned RORgamma inh 11µM*, Gal4-VP16 FLuc inconclusive, IL1B secr inh 14, ELG1 repair inh inconclusive, DT40 TDP1 CPT -1% and DT40 TDP1 no CPT -25%.
`CN(CC(=O)Nc1ccc(S(=O)(=O)N2CCCC2)cc1)Cc1ccc(Cl)cc1` gave RORgamma inh 31%, Gal4-VP16 FLuc -13%, IL1B secr inh 0, ELG1 repair inh inconclusive, DT40 TDP1 CPT 16µM* and DT40 TDP1 no CPT inconclusive.
Screening CCOC(=O)[C@H](CCc1ccccc1)N[C@H]1CCc2ccccc2N(CC(=O)O)C1=O returned RORgamma inh -15%, Gal4-VP16 FLuc -2%, IL1B secr inh 10, DT40 TDP1 CPT inconclusive and DT40 TDP1 no CPT 21µM*!.
Screening O=C(NCc1ccco1)c1cccc(-c2nnc(-c3ccccc3)o2)c1 returned RORgamma inh 22%, Gal4-VP16 FLuc 2%, IL1B secr inh -28, ELG1 repair inh inconclusive, DT40 TDP1 CPT 21µM* and DT40 TDP1 no CPT inconclusive.
Screening Cc1ccccc1NC(=O)CCC(=O)N1CCSc2ccccc21 returned DT40 TDP1 CPT -27% and DT40 TDP1 no CPT inconclusive.
For O=C1NC(c2ccccc2)=C(c2nc3ccccc3s2)C(c2ccc(F)cc2)N1 (configuration not stated) the results were RORgamma inh 33%, Gal4-VP16 FLuc inconclusive, IL1B secr inh -75*, ELG1 repair inh inconclusive, DT40 TDP1 CPT inconclusive and DT40 TDP1 no CPT inconclusive.
COc1ccc(CCCc2n[nH]c(=S)n2C)cc1C was read as RORgamma inh 5µM*, Gal4-VP16 FLuc -3%[10 µM], IL1B secr inh -3, ELG1 repair inh -17%, DT40 TDP1 CPT -29% and DT40 TDP1 no CPT -12%.
`Cc1nccn1CC(O)COc1ccccc1` (configuration not stated) gave RORgamma inh inconclusive, Gal4-VP16 FLuc 2%, IL1B secr inh 2, ELG1 repair inh -2%, DT40 TDP1 CPT 2% and DT40 TDP1 no CPT 0%.
`CCCCN(C)C(=O)c1cc2cc3ccc(OC)cc3nc2s1` gave RORgamma inh inconclusive, Gal4-VP16 FLuc inconclusive, IL1B secr inh -27, ELG1 repair inh inconclusive, DT40 TDP1 CPT inconclusive and DT40 TDP1 no CPT inconclusive.
O=C1[C@@H]2[C@H]3[C@H](O)[C@H](O)C/C(=N/OC[C@@H](O)COCc4ccco4)[C@@H]3CC[C@H]2C(=O)N1c1ccc(F)cc1F was read as RORgamma inh -14%[10 µM] and Gal4-VP16 FLuc -5%[10 µM].
Screening COc1ccc(Nc2nc(-c3cccc([N+](=O)[O-])c3)nc3ccccc23)c(OC)c1 returned RORgamma inh 31%, Gal4-VP16 FLuc -8%, IL1B secr inh 15, ELG1 repair inh inconclusive, DT40 TDP1 CPT inconclusive and DT40 TDP1 no CPT 18µM*.
Screening COc1cc(C(=O)NCC(c2ccco2)N2CCc3ccccc3C2)cc(OC)c1OC (configuration not stated) returned IL1B secr inh -2, ELG1 repair inh -23%, DT40 TDP1 CPT inconclusive and DT40 TDP1 no CPT inconclusive.
Screening CC(=O)Nc1cccc(-c2cccc3nccn23)c1 returned IL1B secr inh 21, DT40 TDP1 CPT -1% and DT40 TDP1 no CPT -29%.
`COc1ccccc1-c1cc(C(=O)N/N=C\c2cnn(C)c2C)c2ccccc2n1` gave RORgamma inh inconclusive, Gal4-VP16 FLuc 11%, IL1B secr inh 14, ELG1 repair inh inconclusive, DT40 TDP1 CPT inconclusive and DT40 TDP1 no CPT inconclusive.
For CCOC(=O)C1=C(c2ccccc2)ON(C)C1c1ccccc1 (configuration not stated) the results were RORgamma inh -6%, Gal4-VP16 FLuc -9%, IL1B secr inh -23, ELG1 repair inh 9%, DT40 TDP1 CPT inconclusive and DT40 TDP1 no CPT inconclusive.
For COc1cc(N)ccc1NC(=O)c1cc2ccccc2o1 the results were IL1B secr inh -11, ELG1 repair inh inconclusive, DT40 TDP1 CPT -6% and DT40 TDP1 no CPT -4%.
For O=C(c1cc(-c2ccc(Br)cc2)on1)N1CCCCCC1 the results were RORgamma inh -1%, Gal4-VP16 FLuc inconclusive, IL1B secr inh -9, ELG1 repair inh inconclusive, DT40 TDP1 CPT 2% and DT40 TDP1 no CPT 8%.
Screening Cn1nnnc1SCC1=C(C(=O)O)N2C(=O)[C@@H](NC(=O)[C@H](OC=O)c3ccccc3)[C@H]2SC1 returned DT40 TDP1 CPT -4% and DT40 TDP1 no CPT -9%.
COc1cccc(-c2cc(C(F)(F)F)n3nc(C(=O)N4CCCCC4c4cccnc4)cc3n2)c1 (configuration not stated) was read as RORgamma inh 22%, Gal4-VP16 FLuc -9%, IL1B secr inh -72*, ELG1 repair inh 21µM*, DT40 TDP1 CPT 16µM* and DT40 TDP1 no CPT 16µM*.
`OB(O)O` gave RORgamma inh -13%[10 µM], Gal4-VP16 FLuc 6%, DT40 TDP1 CPT 3% and DT40 TDP1 no CPT -19%.
For CCC(Sc1nc2ccncc2[nH]1)C(=O)Nc1ccc(C)c(Cl)c1 (configuration not stated) the results were RORgamma inh -14%, Gal4-VP16 FLuc 0%, IL1B secr inh 39, ELG1 repair inh 6%, DT40 TDP1 CPT -2% and DT40 TDP1 no CPT inconclusive.

Screens deposited in PubChem by National Center for Advancing Translational Sciences (NCATS).
